In experiment [1] the target is Transcriptional activator Myb (Homo sapiens) (UniProt P10242). The experiment can be described thus: ATG_Myb_CIS: Attagene CIS-FACTORIAL HepG2 Assay for human Myeloblastosis (Myb) Proto-Oncogene Transcription Factor (AID 2282986). Conditions: HepG2 Attagene CIS-FACTORIAL Myb reporter transcription; actives raise or lower the signal. The method in brief:
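Endogenous transcription factor activity at a Myb-responsive cis element is reported in human liver HepG2 cells after 24 h chemical treatment. Reporter mRNA is detected by RT-PCR and capillary electrophoresis fluorescence, with DMSO as baseline.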

The target in experiment [2] is Nuclear respiratory factor 1 (Homo sapiens) (UniProt Q16656). The experiment can be described thus: ATG_NRF1_CIS: Attagene CIS-FACTORIAL HepG2 Assay for human Nuclear Respiratory Factor 1 (NRF1) Orphan Gene (AID 2282987). As to conditions: HepG2 NRF1 cis-element reporter, Attagene multiplex; actives raise or lower the signal. The gist of the method: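 Human hepatoma HepG2 cells carrying transfected promoter-regulated reporter units were incubated with test chemicals for 24 h. Reporter transcripts were measured by RT-PCR plus capillary electrophoresis, and endpoints derived by bidirectional fitting with DMSO as baseline.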

Experiment [3] in a line: ATG_NFI_CIS: Attagene CIS-FACTORIAL HepG2 Assay for human Nuclear Factor I (NFI) (AID 2282989). Conditions: HepG2 cis-regulatory reporter, NFI response element transcription; actives raise or lower the signal. The gist of the method: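 HepG2, transient MRTU, 24 h exposure; RNA→cDNA→PCR→FAM label→HpaI→CE fluorescence. Bidirectional fit, DMSO = baseline.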
Experiment [4] deals with Myc proto-oncogene protein (Homo sapiens) (UniProt P01106). As to the kind of experiment: ATG_Myc_CIS: Attagene CIS-FACTORIAL HepG2 Assay for human Myelocytomatosis (Myc) Proto-Oncogene Transcription Factor (AID 2282990). Conditions: HepG2, Attagene cis-reporter transcription factor activity; actives raise or lower the signal. The gist of the method: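 Transiently transfected HepG2 cells bearing cis-promoter reporter units for endogenous transcription factors; 24 h exposure. Reporter mRNA measured by RT-PCR, 6-FAM primer extension, HpaI cut and capillary electrophoresis; bidirectional fit relative to DMSO.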

Experiment [5] can be described thus: ATG_NF_kB_CIS: Attagene CIS-FACTORIAL HepG2 Assay for human Nuclear Factor Kappa B (NF-kB) (AID 2282991). Conditions: HepG2 Attagene cis-factorial NF-kB reporter mRNA; actives raise or lower the signal. The method in brief: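 Multiplexed cis-reporter assay in transiently transfected HepG2. 24 h treatment; RNA isolated, RT-PCR, labelled fragments resolved by CE. DMSO baseline.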

Experiment [6] is described as follows: ATG_NRF2_ARE_CIS: Attagene CIS-FACTORIAL HepG2 Assay for human Nuclear Factor Erythroid 2 Related Factor 2 (NFR2) response to Antioxidant Response Elements (ARE) (AID 2282992).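 On AC50: reporter mRNA level measured by RT-PCR and capillary electrophoresis fluorescence.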 As to conditions: HepG2 Attagene ARE/NRF2 reporter, transcription factor activity; actives raise or lower the signal. The gist of the method:
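Endogenous transcription factor activity in human liver HepG2 cells is tracked via a cis-element-driven reporter within a multiplexed set. mRNA induction is read by RT-PCR and capillary electrophoresis after 24 h, with DMSO as baseline.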

Experiment [7] can be described thus: ATG_Oct_MLP_CIS: Attagene CIS-FACTORIAL HepG2 Assay for human Octamer-Binding Transcription Factor (Oct) (AID 2282993). Conditions: HepG2 Attagene cis-factorial Oct reporter, mRNA; actives raise or lower the signal. The method in brief:
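Multiplexed cis-reporter assay in human liver HepG2 cells, 24 h incubation. Reporter RNA amplified and labelled, then resolved by capillary electrophoresis; DMSO serves as negative control and baseline.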

Experiment [8] deals with Retinoic acid receptor alpha (Homo sapiens) (UniProt P10276). As to the kind of experiment: ATG_RARa_TRANS: Attagene TRANS-FACTORIAL HepG2 Assay for human Retinoic Acid Receptor alpha (RARa) (AID 2283005; active means hit-call score of the fitted dose curve at least 0.9, where 1 is the maximum). The method in brief:
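HepG2 transiently transfected with multiplex GAL4-UAS reporter units including a human RARa–GAL4 chimera; 24 h compound exposure. Reporter mRNA quantified by RT-PCR, 6-FAM labeling and capillary electrophoresis; gain of signal versus DMSO.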

Experiment [9] deals with Peroxisome proliferator-activated receptor gamma (Homo sapiens) (UniProt P37231). The experiment can be described thus: ATG_PPARg_TRANS: Attagene TRANS-FACTORIAL HepG2 Assay for human Peroxisome Proliferator-activated Receptor-gamma (PPARg) (AID 2283007; active means hit-call score of the fitted dose curve at least 0.9, where 1 is the maximum). The gist of the method:
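Human hepatoma HepG2, transient MRTU transfection, 24 h treatment. mRNA reporter signal by RT-PCR plus capillary electrophoresis, fluorescence detection; fitted for increase over DMSO negative control.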

The target in experiment [10] is Cellular tumor antigen p53 (Homo sapiens) (UniProt P04637). The experiment can be described thus: ATG_p53_CIS: Attagene CIS-FACTORIAL HepG2 Assay for human p53 Transcription Factor (AID 2282994). Conditions: HepG2 p53 cis-element reporter, Attagene mRNA; actives raise or lower the signal. The method in brief: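 Steps: transfect HepG2 with multiplexed cis reporter constructs; dose chemicals 24 h; extract RNA, reverse-transcribe, PCR-amplify reporter sequences; FAM-label, HpaI-digest, resolve fragments by CE. Activity fitted both directions relative to DMSO.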

Experiment [11] can be described thus: BSK_3C_TissueFactor: BioMAP Diversity Plus: 3C Assay for Tissue Factor Biomarker Activity (AID 2282997). As to conditions: BioMAP 3C HUVEC, tissue factor biomarker readout; actives raise or lower the signal. The gist of the method:
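In this endothelial system, HUVEC are treated for 24 h and Tissue Factor is assessed by ELISA, normalised to DMSO.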

A short description of experiment [12]: BSK_3C_uPAR: BioMAP Diversity Plus: 3C Assay for Urokinase-type plasminogen activator receptor (uPAR) Biomarker Activity (AID 2282998). Conditions: BioMAP 3C HUVEC, uPAR biomarker ELISA; actives raise or lower the signal. The method in brief:
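Dose primary human umbilical vein endothelial cells, incubate 24 h, measure cell-surface uPAR by ELISA, then fit the signal in both directions against the DMSO negative control.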

The nature of experiment [13]: BSK_3C_VCAM1: BioMAP Diversity Plus: 3C Assay for Vascular cell adhesion molecule 1 (VCAM1) Biomarker Activity (AID 2282999). As to conditions: BioMAP 3C HUVEC, VCAM1 ELISA, cytokine-stimulated; actives raise or lower the signal. The method in brief: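 HUVEC primary cells, 24 h compound exposure; VCAM-1 by ELISA; gain/loss of signal fitted bidirectionally vs DMSO baseline.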
A general note: ELISA stands for enzyme-linked immunosorbent assay.

The nature of experiment [14]: BSK_4H_Eotaxin3: BioMAP Diversity Plus: 4H Assay for Eotaxin 3 Biomarker Activity (AID 2283000).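 Further: CCL26 protein level quantified by ELISA in parallel with SRB cytotoxicity check.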 As to conditions: primary human endothelial cells (HUVEC); actives raise or lower the signal. The gist of the method:
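ELISA quantitation of CCL26 (Eotaxin-3) protein from chemically dosed human vascular endothelial cells at 24 h; increases and decreases both scored relative to DMSO-treated baseline.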

The target of experiment [15] is human Peroxisome Proliferator-activated Receptor alpha (PPARa), PPARA (gene 5465) (UniProt Q07869). As to the kind of experiment: ATG_PPARa_TRANS: Attagene TRANS-FACTORIAL HepG2 Assay for human Peroxisome Proliferator-activated Receptor alpha (PPARa) (AID 2283001; active means hit-call score of the fitted dose curve at least 0.9, where 1 is the maximum). The method in brief:
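HepG2, transient MRTU transfection, 24 h treatment. RT-PCR → FAM labelling → capillary electrophoresis. Fit vs DMSO, positive direction.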

Read-out in experiment [16]: Intercellular Adhesion Molecule 1 (ICAM1), ICAM1 (gene 3383)
The experiment can be described thus: BSK_3C_ICAM1: BioMAP Diversity Plus: 3C Assay for Intercellular Adhesion Molecule 1 (ICAM1) Biomarker Activity (AID 2283003). Conditions: primary human endothelial cells (HUVEC); actives raise or lower the signal. The method in brief: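 ELISA readout of ICAM1 in human umbilical vein endothelial cells in the 3C system, taken 24 h post-dose. Gain or loss of signal versus DMSO was fitted in both directions, with SRB total-protein staining run in parallel.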

A short description of experiment [17]: BSK_3C_Proliferation: Cell Proliferation Assessment in the BioMAP Diversity Plus: 3C Assay (AID 2283006). Conditions: primary human endothelial cells (HUVEC). The gist of the method: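 Proliferation as total protein: sulforhodamine B (0.1%) stain of TCA-fixed subconfluent human umbilical vein endothelial cells, absorbance 560 nm, 48 h after dosing. Activity fitted in both directions against DMSO baseline.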

Experiment [18] addresses Nuclear receptor subfamily 1 group I member 2 (Homo sapiens) (UniProt O75469). As to the kind of experiment: ATG_PXR_TRANS: Attagene TRANS-FACTORIAL HepG2 Assay for human Pregnane X Receptor (PXR) (AID 2283008; active means hit-call score of the fitted dose curve at least 0.9, where 1 is the maximum). The gist of the method: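 HepG2 transfected (FuGene 6) with GAL4-UAS reporter units + PXR-Gal4 chimera; dosed 24 h. Total RNA → oligo(dT) RT → PCR → 6-FAM primer extension → HpaI cut → CE. Gain-of-signal vs DMSO.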

Experiment [19] concerns the target human Retinoic Acid Receptor gamma (RARg), RARG (gene 5916) (UniProt P13631). As to the kind of experiment: ATG_RARg_TRANS: Attagene TRANS-FACTORIAL HepG2 Assay for human Retinoic Acid Receptor gamma (RARg) (AID 2283009; active means hit-call score of the fitted dose curve at least 0.9, where 1 is the maximum). The gist of the method: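 Transactivation of exogenous RARg-Gal4 fusion measured as reporter transcript induction after 24 h in transfected HepG2 cells. RNA reverse-transcribed, amplified, fluorescently labeled and resolved by capillary electrophoresis; increase relative to DMSO.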

The target of experiment [20] is human Peroxisome Proliferator-activated Receptor delta (PPARd), PPARD (gene 5467) (UniProt Q03181). As to the kind of experiment: ATG_PPARd_TRANS: Attagene TRANS-FACTORIAL HepG2 Assay for human Peroxisome Proliferator-activated Receptor delta (PPARd) (AID 2283002; active means hit-call score of the fitted dose curve at least 0.9, where 1 is the maximum). The method in brief:
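HepG2 cells transiently transfected with GAL4-UAS multiplexed reporter units driven by exogenous chimeric NR-GAL4 proteins; 24 h compound exposure. Reporter mRNA measured by RT-PCR, 6-FAM primer extension, HpaI digestion and capillary electrophoresis; gain of signal fitted relative to DMSO.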

Molecules are shown by their SMILES. Records with an inconclusive call do not appear. Calls of active or inactive are those of the source. How the source made its calls, unless noted: active means hit-call score of the fitted dose curve at least 0.9, where 1 is the maximum; inactive means score below 0.9.

Sequence of human Peroxisome Proliferator-activated Receptor delta (PPARd), PPARD (gene 5467) (Q03181 whole entry, looked up, the tested form may be a part): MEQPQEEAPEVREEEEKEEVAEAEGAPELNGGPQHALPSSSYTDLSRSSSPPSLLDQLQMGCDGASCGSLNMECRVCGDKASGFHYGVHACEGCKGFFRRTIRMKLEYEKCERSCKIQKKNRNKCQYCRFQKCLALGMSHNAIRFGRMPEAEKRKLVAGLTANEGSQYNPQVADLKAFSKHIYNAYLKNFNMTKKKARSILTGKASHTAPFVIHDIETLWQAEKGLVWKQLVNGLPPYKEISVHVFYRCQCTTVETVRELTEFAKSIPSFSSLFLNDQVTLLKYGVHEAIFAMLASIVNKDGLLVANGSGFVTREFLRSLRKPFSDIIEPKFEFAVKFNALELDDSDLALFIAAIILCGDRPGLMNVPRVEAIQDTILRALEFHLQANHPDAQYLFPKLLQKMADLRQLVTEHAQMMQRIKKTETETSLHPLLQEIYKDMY
Sequence of Nuclear respiratory factor 1 (Homo sapiens) (Q16656 whole entry, looked up): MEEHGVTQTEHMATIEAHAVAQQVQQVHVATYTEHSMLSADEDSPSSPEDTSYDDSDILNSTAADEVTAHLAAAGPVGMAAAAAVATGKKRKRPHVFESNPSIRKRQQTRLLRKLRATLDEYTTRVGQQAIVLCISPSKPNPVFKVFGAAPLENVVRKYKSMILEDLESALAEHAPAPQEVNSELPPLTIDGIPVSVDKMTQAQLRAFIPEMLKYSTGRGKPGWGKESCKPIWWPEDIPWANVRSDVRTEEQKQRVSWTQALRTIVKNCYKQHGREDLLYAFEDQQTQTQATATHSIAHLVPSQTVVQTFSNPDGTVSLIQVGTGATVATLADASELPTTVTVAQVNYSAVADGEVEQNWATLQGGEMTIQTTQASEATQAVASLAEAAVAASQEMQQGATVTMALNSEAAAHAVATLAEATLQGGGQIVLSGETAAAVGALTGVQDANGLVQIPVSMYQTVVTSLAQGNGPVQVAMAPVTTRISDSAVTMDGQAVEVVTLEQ
Sequence of Peroxisome proliferator-activated receptor gamma (Homo sapiens) (P37231 whole entry, looked up): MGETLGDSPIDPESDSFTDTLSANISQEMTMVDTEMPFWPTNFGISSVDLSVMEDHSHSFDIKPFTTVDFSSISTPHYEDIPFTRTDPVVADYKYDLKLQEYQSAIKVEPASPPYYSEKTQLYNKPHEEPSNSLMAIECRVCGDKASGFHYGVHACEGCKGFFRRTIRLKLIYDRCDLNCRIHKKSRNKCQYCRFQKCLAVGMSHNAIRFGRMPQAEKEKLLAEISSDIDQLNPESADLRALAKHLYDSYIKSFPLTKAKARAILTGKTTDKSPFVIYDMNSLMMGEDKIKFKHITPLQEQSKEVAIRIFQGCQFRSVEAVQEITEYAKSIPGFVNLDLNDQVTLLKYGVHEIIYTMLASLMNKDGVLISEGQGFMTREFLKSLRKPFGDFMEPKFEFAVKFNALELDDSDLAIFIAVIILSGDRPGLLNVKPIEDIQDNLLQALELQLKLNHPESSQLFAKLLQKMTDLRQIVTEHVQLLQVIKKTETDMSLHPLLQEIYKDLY
Sequence of human Peroxisome Proliferator-activated Receptor alpha (PPARa), PPARA (gene 5465) (Q07869 whole entry, looked up): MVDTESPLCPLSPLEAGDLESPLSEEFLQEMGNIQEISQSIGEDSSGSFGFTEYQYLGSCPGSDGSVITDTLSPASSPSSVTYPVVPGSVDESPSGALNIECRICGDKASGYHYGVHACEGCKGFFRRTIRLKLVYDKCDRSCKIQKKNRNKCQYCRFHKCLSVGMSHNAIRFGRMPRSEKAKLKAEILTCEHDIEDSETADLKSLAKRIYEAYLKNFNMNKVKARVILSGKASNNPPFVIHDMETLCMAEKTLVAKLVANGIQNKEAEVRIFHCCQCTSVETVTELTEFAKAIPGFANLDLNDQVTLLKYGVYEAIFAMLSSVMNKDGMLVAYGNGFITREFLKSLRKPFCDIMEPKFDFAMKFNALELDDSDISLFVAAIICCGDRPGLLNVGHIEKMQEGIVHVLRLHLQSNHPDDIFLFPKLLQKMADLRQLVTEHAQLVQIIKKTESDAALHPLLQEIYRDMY
Sequence of Transcriptional activator Myb (Homo sapiens) (P10242 whole entry, looked up): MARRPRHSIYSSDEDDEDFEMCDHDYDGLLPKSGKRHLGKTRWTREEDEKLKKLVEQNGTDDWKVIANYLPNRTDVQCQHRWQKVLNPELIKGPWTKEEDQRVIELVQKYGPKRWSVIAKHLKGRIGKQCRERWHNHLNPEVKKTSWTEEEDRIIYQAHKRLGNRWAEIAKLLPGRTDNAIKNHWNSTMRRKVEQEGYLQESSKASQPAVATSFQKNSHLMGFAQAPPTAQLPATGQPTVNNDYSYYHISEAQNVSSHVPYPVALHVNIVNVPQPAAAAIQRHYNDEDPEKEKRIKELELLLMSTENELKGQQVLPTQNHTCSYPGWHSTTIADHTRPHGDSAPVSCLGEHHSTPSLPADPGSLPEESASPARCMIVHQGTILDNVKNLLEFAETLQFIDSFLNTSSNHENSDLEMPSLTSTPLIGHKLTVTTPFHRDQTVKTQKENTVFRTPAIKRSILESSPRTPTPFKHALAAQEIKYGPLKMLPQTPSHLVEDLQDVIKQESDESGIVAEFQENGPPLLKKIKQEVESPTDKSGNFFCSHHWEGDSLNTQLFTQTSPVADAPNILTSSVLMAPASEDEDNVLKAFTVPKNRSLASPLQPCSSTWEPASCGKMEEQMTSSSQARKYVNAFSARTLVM
Sequence of Nuclear receptor subfamily 1 group I member 2 (Homo sapiens) (O75469 whole entry, looked up, the tested form may be a part): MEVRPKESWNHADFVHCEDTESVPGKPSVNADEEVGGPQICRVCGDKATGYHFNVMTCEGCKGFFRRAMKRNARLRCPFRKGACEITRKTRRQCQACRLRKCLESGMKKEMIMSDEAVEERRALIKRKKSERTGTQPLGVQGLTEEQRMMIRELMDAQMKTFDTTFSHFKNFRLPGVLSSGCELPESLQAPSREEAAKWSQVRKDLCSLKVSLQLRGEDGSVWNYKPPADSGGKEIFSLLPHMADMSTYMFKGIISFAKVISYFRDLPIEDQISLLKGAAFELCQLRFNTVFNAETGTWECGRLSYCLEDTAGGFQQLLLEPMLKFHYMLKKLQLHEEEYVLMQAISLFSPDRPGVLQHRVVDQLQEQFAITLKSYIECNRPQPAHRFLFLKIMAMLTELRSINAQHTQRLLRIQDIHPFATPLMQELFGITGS
Sequence of Retinoic acid receptor alpha (Homo sapiens) (P10276 whole entry, looked up, the tested form may be a part): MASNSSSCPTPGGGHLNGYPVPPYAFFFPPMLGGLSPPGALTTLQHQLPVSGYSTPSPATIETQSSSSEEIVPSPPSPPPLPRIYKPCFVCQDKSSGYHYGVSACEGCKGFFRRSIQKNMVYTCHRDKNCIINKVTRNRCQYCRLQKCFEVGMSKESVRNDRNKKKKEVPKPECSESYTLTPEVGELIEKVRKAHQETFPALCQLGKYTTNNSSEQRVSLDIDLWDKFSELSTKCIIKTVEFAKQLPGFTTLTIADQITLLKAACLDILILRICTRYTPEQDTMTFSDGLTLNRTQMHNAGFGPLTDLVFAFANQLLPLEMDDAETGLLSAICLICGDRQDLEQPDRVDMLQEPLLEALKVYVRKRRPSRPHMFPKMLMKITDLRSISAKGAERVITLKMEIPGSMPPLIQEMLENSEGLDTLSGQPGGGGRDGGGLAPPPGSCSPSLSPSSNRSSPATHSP
Sequence of Cellular tumor antigen p53 (Homo sapiens) (P04637 whole entry, looked up, the tested form may be a part): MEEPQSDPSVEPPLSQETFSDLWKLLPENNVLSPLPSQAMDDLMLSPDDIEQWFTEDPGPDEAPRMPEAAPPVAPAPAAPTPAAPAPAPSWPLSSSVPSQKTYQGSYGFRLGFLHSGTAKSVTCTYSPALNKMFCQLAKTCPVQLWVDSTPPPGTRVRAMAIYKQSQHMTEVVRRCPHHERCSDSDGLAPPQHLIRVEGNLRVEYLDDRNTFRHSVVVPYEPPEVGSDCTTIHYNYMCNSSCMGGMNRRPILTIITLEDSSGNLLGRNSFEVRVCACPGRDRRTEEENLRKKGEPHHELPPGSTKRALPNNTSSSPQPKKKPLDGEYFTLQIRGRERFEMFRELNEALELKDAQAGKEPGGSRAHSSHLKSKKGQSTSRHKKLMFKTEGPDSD
Sequence of Myc proto-oncogene protein (Homo sapiens) (P01106 whole entry, looked up): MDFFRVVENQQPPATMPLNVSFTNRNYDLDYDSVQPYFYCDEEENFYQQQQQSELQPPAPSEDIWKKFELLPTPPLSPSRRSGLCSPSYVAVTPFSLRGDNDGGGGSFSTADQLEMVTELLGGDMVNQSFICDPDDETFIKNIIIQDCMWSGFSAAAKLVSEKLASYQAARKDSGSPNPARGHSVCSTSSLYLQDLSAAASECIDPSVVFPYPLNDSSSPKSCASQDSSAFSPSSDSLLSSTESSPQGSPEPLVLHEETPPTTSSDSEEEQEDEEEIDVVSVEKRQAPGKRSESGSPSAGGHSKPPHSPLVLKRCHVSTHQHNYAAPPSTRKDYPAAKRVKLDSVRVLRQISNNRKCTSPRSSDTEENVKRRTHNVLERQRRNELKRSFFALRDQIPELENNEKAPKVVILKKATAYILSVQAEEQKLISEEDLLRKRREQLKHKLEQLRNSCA
Sequence of human Retinoic Acid Receptor gamma (RARg), RARG (gene 5916) (P13631 whole entry, looked up, the tested form may be a part): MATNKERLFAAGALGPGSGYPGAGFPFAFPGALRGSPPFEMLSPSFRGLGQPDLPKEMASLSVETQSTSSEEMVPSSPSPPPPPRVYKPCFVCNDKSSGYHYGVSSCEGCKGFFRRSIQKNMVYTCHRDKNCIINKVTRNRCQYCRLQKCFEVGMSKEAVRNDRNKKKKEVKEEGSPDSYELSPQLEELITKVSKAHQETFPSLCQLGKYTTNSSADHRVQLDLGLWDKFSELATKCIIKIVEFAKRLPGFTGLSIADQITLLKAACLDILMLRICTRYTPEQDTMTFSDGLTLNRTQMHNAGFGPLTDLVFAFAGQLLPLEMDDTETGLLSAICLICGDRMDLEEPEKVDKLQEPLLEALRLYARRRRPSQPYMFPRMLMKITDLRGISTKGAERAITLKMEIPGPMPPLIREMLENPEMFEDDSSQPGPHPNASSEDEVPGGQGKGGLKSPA

A word on the AC50: it is the midpoint of the concentration-response curve, whichever way the signal moves. Turning to `C=C(C)C(=O)OCC1CO1` (centres undefined), the result in experiment [1], in [2], in experiment [3], in [4], in experiment [5] and in experiment [7] was inactive. For the same compound, the call in [8] and in experiment [9] was inactive. Also, the AC50 in experiment [6] is 42.9 µM (active).

For `c1ccc2c(c1)sc1ccccc12`, the call in [1], in experiment [2], in experiment [3], in experiment [6], in experiment [7] and in experiment [10] was inactive. The outcome in experiment [11], in experiment [12], in experiment [13], in experiment [14], in experiment [15] and in experiment [16] was inactive. Also, the outcome in experiment [17], in experiment [9], in experiment [18] and in [19] was inactive.

For the compound `CCC1(c2ccccc2)C(=O)N=C(O)NC1=O` (centres undefined), the outcome in [1], in [2], in experiment [3], in experiment [5], in experiment [6] and in [7] was inactive. In addition, the result in [11], in experiment [12], in experiment [13], in [14], in [15] and in experiment [20] was inactive. Moreover, the result in experiment [16], in experiment [17], in [9] and in experiment [18] was inactive.

Turning to `CC1(C)CN=C(NN=C(/C=C/c2ccc(C(F)(F)F)cc2)/C=C/c2ccc(C(F)(F)F)cc2)NC1`, the outcome in experiment [1], in experiment [5], in experiment [10], in experiment [20], in experiment [8] and in experiment [18] was inactive. Also, the AC50 is 18 µM (active) in [2], 15.4 µM (active) in experiment [3], 3.06 µM (active) in [6] and 20.8 µM (active) in experiment [7].

With `CC1=C(C(=O)Nc2ccccc2)S(=O)(=O)CCO1`, the compound was classed as inactive in experiment [1], in experiment [2], in experiment [3], in [7], in experiment [15] and in experiment [20]. The compound was called inactive in [18]. In addition, the results for the AC50 in experiment [5], in experiment [6] and in [9] were 122 µM (active), 2.92 µM (active) and 1.9 µM (active), respectively.

Take `O=[N+]([O-])c1cc(Cl)ccc1Cl`: the call in experiment [1], in experiment [2], in experiment [3], in [5], in experiment [6] and in [7] was inactive. Moreover, the call in experiment [20] and in experiment [18] was inactive. Further, the AC50 in [9] was 16.1 µM (active).

On to `CCN(CC)c1ccccc1`, for which the compound was called inactive in experiment [1], in [2], in experiment [3], in experiment [5], in [6] and in experiment [7]. The result in [11], in experiment [12], in experiment [13], in experiment [14], in experiment [15] and in [16] was inactive. The outcome in experiment [17] and in experiment [18] was inactive.
